Measurements from PubChem BioAssay (NCI).
This is part of a sample that, as a whole, favours compounds with a hit. Of some 79,000 tested, about 15% had one in any assay. Activity calls are given as the source filed them. Cut-off read from the data, not from the text of the source: active = growth inhibition above about 70%; inactive = the rest.

Tests used:
[1] = NCI Yeast Anticancer Drug Screen. Data for the rad52 strain (AID 147);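 note: 0% = growth of vehicle-treated control cultures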; conditions: S. cerevisiae rad52 mutant growth inhibition, stronger effect = higher value
Outline: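 Inhibition of yeast growth, referenced to vehicle controls, was the measured output for a strain with defective DNA damage repair.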

[2] = NCI Yeast Anticancer Drug Screen. Data for the wt1 strain (AID 149);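 note: 0% = growth of vehicle-treated wt1 cultures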; conditions: S. cerevisiae wt1 strain (SPY 50644) growth inhibition, stronger effect = higher value
Outline: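 wt1 yeast, compound-treated; % growth inhibition vs vehicle control.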

[3] = NCI Yeast Anticancer Drug Screen. Data for the rad50EPP+ strain (AID 151);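 note: 0% = growth of vehicle-treated control cultures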; conditions: S. cerevisiae rad50 mutant strain, stronger effect = higher value
Outline: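 Genetically defined yeast (rad50EPP+, DNA damage repair alteration) is grown with compound, and inhibition of growth is expressed relative to vehicle-treated controls.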

[4] = NCI Yeast Anticancer Drug Screen. Data for the mgt1 strain (AID 153); conditions: S. cerevisiae mgt1 mutant growth inhibition, stronger effect = higher value
Outline: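 In the mgt1 strain, test compounds were added and growth inhibition was determined relative to vehicle-treated controls.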

[5] = NCI Yeast Anticancer Drug Screen. Data for the rad50 strain (AID 155);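 note: 0% = growth of vehicle-only cultures of the same strain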; conditions: S. cerevisiae rad50 strain growth inhibition, stronger effect = higher value
Outline: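 Genetically altered yeast (DNA repair pathway); compound treatment; growth inhibition vs vehicle ctrl.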

[6] = NCI Yeast Anticancer Drug Screen. Data for the mec2-1 strain (AID 157); conditions: S. cerevisiae mec2-1 strain, stronger effect = higher value
Outline: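 Each compound was tested on mec2-1 yeast, a strain altered in DNA damage repair or cell cycle control. Growth inhibition is reported relative to vehicle.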

[7] = NCI Yeast Anticancer Drug Screen. Data for the sgs1 mgt1 strain (AID 161);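 note: 0% = growth of cultures given vehicle only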; conditions: S. cerevisiae sgs1 mgt1 strain, stronger effect = higher value
Outline: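 Inhibition of yeast growth, normalised to vehicle-treated controls, is reported for a strain bearing genetic alterations in DNA damage repair.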

[8] = NCI Yeast Anticancer Drug Screen. Data for the CLN2oe strain (AID 163);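 note: 0% = growth of vehicle-only control cultures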; conditions: S. cerevisiae CLN2oe strain, stronger effect = higher value
Outline: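 First, the altered yeast strain was treated with each compound; second, its growth was measured; finally, inhibition was derived by comparison with vehicle controls.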

[9] = NCI Yeast Anticancer Drug Screen. Data for the cln2 rad14 strain (AID 165);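 note: 0% = growth equal to vehicle treated cultures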; conditions: S. cerevisiae cln2 rad14 strain, stronger effect = higher value
Outline: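 Test compounds were added to cln2 rad14 yeast cultures; inhibition of growth was then determined by comparison with vehicle treatment.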

[10] = NCI Yeast Anticancer Drug Screen. Data for the bub3 strain (AID 167); conditions: S. cerevisiae bub3 mutant strain, stronger effect = higher value
Outline: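 Yeast carrying a defined mutation is treated with each compound, and growth is compared with that of vehicle-exposed cells to give inhibition.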

[11] = NCI Yeast Anticancer Drug Screen. Data for the wt2 strain (AID 169);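 note: 0% = growth of vehicle-treated yeast cultures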; conditions: S. cerevisiae wt2 strain growth inhibition, stronger effect = higher value
Outline: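 The panel's yeast strains carry defined changes in DNA repair or cell cycle genes. Each strain is grown with compound, and growth loss is scored relative to vehicle.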

[12] = NCI Yeast Anticancer Drug Screen. Data for the mlh1 strain (AID 171);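 note: 0% = growth of vehicle-treated control cultures of the same strain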; conditions: S. cerevisiae mlh1 strain growth inhibition, stronger effect = higher value
Outline: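 Inhibition values reflect reduced yeast growth in the presence of compound, referenced to vehicle controls, using a strain chosen for its alteration in DNA repair or cell cycle control.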

[13] = NCI Yeast Anticancer Drug Screen. Data for the sgs1 strain (AID 173);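 note: 0% = growth of vehicle-only control cultures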; conditions: S. cerevisiae sgs1 mutant, stronger effect = higher value
Outline: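 Vehicle-treated cultures served as reference for growth inhibition of a yeast strain altered in DNA damage repair or cell cycle control after compound exposure.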

[14] = NCI Yeast Anticancer Drug Screen. Data for the mlh1 rad18 strain (AID 175); conditions: S. cerevisiae mlh1 rad18 strain growth inhibition, stronger effect = higher value
Outline: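 Inhibition values reflect reduced growth of mutant yeast versus vehicle-treated controls following compound exposure; the mutations affect DNA damage repair.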

[15] = at 5.0 µM (retest, dose inferred, filed as 0.5)
[16] = at 50.0 µM (retest, dose inferred, filed as 5.0)

Measured: growth inhibition

Cc1c(C(C)C)cc(OCCO)cc1C(C)C
active: [1]; at 100.0 µM 77% | [5]; at 100.0 µM 73% | [8]; at 100.0 µM 73% | [9]; at 50.0 µM 86.2% | [14]; at 50.0 µM 83%
inactive: [1]; at 1.2 µM -3% | [1]; at 3.7 µM -1% | [1]; at 11.0 µM -4% | [1]; at 33.0 µM 4% | [2]; at 1.2 µM -2% | [2]; at 3.7 µM -3% | [2]; at 11.0 µM -3% | [2]; at 33.0 µM -7% | [2]; at 100.0 µM -7% | [3]; at 1.2 µM -1% | [3]; at 3.7 µM -2% | [3]; at 11.0 µM 0% | [3]; at 33.0 µM 6% | [3]; at 100.0 µM 16% | [4]; at 1.2 µM -4% | [4]; at 3.7 µM -11% | [4]; at 11.0 µM -9% | [4]; at 33.0 µM -12% | [4]; at 100.0 µM 7% | [5]; at 1.2 µM -3% | [5]; at 3.7 µM 2% | [5]; [15] -8% | [5]; at 11.0 µM 2% | [5]; at 33.0 µM 5% | [5]; [16] -20% | [5]; at 50.0 µM 68.7% | [6]; at 1.2 µM -4% | [6]; at 3.7 µM -7% | [6]; [15] -18% | [6]; at 11.0 µM -8% | [6]; at 33.0 µM -10% | [6]; [16] -11% | [6]; at 50.0 µM -29.8% | [6]; at 100.0 µM 15% | [7]; [15] 0% | [7]; [16] 10% | [7]; at 50.0 µM 0.35% | [8]; at 1.2 µM -3% | [8]; at 3.7 µM -3% | [8]; at 11.0 µM -4% | [8]; at 33.0 µM 0% | [9]; [15] 40% | [9]; [16] 1% | [10]; at 1.2 µM -3% | [10]; at 3.7 µM -8% | [10]; [15] -16% | [10]; at 11.0 µM -4% | [10]; at 33.0 µM -5% | [10]; [16] -6% | [10]; at 50.0 µM -16.6% | [10]; at 100.0 µM 22% | [11]; at 1.2 µM -4% | [11]; at 3.7 µM -4% | [11]; at 11.0 µM -6% | [11]; at 33.0 µM -10% | [11]; at 100.0 µM 33% | [12]; at 1.2 µM -9% | [12]; at 3.7 µM -4% | [12]; at 11.0 µM -14% | [12]; at 33.0 µM -11% | [12]; at 100.0 µM 26% | [13]; at 1.2 µM -1% | [13]; at 3.7 µM -3% | [13]; at 11.0 µM -1% | [13]; at 33.0 µM -3% | [13]; at 100.0 µM 45% | [14]; [15] -3% | [14]; [16] -18%
